# Data published in the supplement of paper PMC13380429.
# Tests used:
# [1] = system: Vero E6 infected with SARS-CoV-2; assay: morphology score (similarity to uninfected cells); higher = more like uninfected cells; conditions: 24 h
# [2] = system: Vero E6 infected with SARS-CoV-2; assay: SARS-CoV-2 infection rate relative to infected DMSO; higher = more infection, active = 60 or less; conditions: 24 h
Structure (SMILES),morphology score [1],SARS-CoV-2 infection rate [2]
NCCS [cysteamine] (10 µM),-0.0321,112% (inactive)
Cc1c[nH]c(=O)n(CCCN2CCN(c3ccccc3OCC(F)(F)F)CC2)c1=O (10 µM),0.0456,111% (inactive)
COC[C@H](C)Oc1cc(O[C@@H](C)Cc2ccccc2)cc(C(=O)Nc2ccc(C(=O)O)cn2)c1 (10 µM),-0.163,100% (inactive)
CN(C)C(=O)C(=O)c1cn(C)c2cc(Cl)c(C(=O)N3CCC(Cc4ccc(F)cc4)CC3)cc12 (10 µM),0.323,82% (inactive)
C#C[C@]1(O)CC[C@H]2[C@@H]3CCC4=CC(=NO)CC[C@@H]4[C@H]3CC[C@@]21CC (mixture of isomers) [norelgestromin] (10 µM),-0.0918,108% (inactive)
CCC(C)(C)C(=O)O[C@H]1C[C@@H](C)C=C2C=C[C@H](C)[C@H](CC[C@@H]3C[C@@H](O)CC(=O)O3)[C@H]21 [simvastatin] (0.833333 µM),-0.0774,26.5% (active)
CCCN[C@H]1CCc2nc(N)sc2C1 [pramipexole] (10 µM),0.032,120% (inactive)
Cc1cnc(-c2cc(N3CCN(C(=O)CCS(C)(=O)=O)CC3)ncc2Cl)c(C)c1 (10 µM),0.241,105% (inactive)
COc1cc(C(=O)NCCCCCC(=O)O)cc(OC)c1OC [capobenic-acid] (10 µM),0.0878,108% (inactive)
CCN(CC)C(=S)SSC(=S)N(CC)CC [disulfiram] (10 µM),0.548,23% (active)
CC(C)C[C@H](NC(=O)[C@@H](Cc1c[nH]c2ccccc12)NC(=O)[C@H](Cc1ccc(O)cc1)NC(=O)[C@H](CO)NC(=O)[C@H](Cc1c[nH]c2ccccc12)NC(=O)[C@H](Cc1c[nH]cn1)NC(=O)[C@@H]1CCC(=O)N1)C(=O)N[C@@H](CCCNC(=N)N)C(=O)N1CCC[C@H]1C(=O)NCC(N)=O [triptorelin] (10 µM),-0.0195,110% (inactive)
CC(C)NCC(O)c1cc(O)cc(O)c1 (stereo not given) [metaproterenol] (10 µM),0.132,104% (inactive)
CN1Cc2ccccc2[C@@H]2c3cccc4[nH]cc(c34)C[C@H]21 (10 µM),0.609,95.5% (inactive)
C=C[C@H]1CN2CC[C@H]1C[C@H]2[C@H](O)c1ccnc2ccccc12 [cinchonidine] (10 µM),-0.111,112% (inactive)
Cc1cccc(C)c1NC(=O)CN1CCCC1=O [nefiracetam] (10 µM),0.0495,113% (inactive)
CCOC(=O)c1c(CSc2ccccc2)n(C)c2cc(Br)c(O)c(CN(C)C)c12 [arbidol] (10 µM),0.126,87.5% (inactive)
NC1(c2ccc(-c3nc4ccn5c(=O)[nH]nc5c4cc3-c3ccccc3)cc2)CCC1 (0.833333 µM),0.255,106% (inactive)
Nc1ccc(S(=O)(=O)NC(=O)c2ccccc2)cc1 [sulfabenzamide] (10 µM),0.0893,106% (inactive)
C[C@H]1O[C@@H](n2cc(F)c(=O)[nH]c2=O)[C@H](O)[C@@H]1O [doxifluridine] (10 µM),0.32,108% (inactive)
Cc1nnc(C[C@@H]2C=C(c3ccc(Cl)cc3)c3ccccc3-n3c(C)nnc32)o1 (0.833333 µM),-0.106,108% (inactive)
CCC(C)CCCC(=O)N[C@@H](CCN)C(=O)N[C@H](C(=O)N[C@@H](CCN)C(=O)N[C@H]1CCNC(=O)[C@H]([C@@H](C)O)NC(=O)[C@H](CCN)NC(=O)[C@H](CCN)NC(=O)[C@H](CC(C)C)NC(=O)[C@@H](CC(C)C)NC(=O)[C@H](CCN)NC1=O)[C@@H](C)O (stereo not given in full) [colistin] (10 µM),0.134,96.2% (inactive)
O=c1c(-c2ccc(O)cc2)coc2cc(O)ccc12 [daidzein] (10 µM),0.126,95% (inactive)
CCN(CC)C(=O)N[C@H]1C[C@@H]2c3cccc4[nH]cc(c34)C[C@H]2N(C)C1 [terguride] (10 µM),-0.00522,110% (inactive)
COc1ccc(-c2cc(=O)c3c(O)c(OC)c(O)cc3o2)cc1OC [eupatilin] (10 µM),-0.0115,109% (inactive)
O=C(N[C@@H]1Cc2ccccc2N(C[C@@H](O)CO)C1=O)c1cc2cc(Cl)sc2[nH]1 (10 µM),-0.155,105% (inactive)
